Experimental data reported in PubChem BioAssay AID1159580 (chemical genetic matrix, 2015).
Several values for one entry are separate records, joined by “and”; a condition that tells them apart may be missing. Equal values may be shown once. Among all 5,500 compounds or so, about 2,000 (36%) were called active. About 18% were inconclusive and are not listed. Rule as the data show it: active = normalized growth mostly below about 0.91 (no sharp cut-off); inconclusive = no clear call, values can overlap the other calls; inactive = mostly above about 0.92. The list shows a part of the results.

Test: chemical genetic growth profiling, strain panel (AID 1159580);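 also: tested at 20 µM; growth read once vehicle control cultures reached saturation at 30 °C; 1 = growth at the plate median or of vehicle wells; lower values mean less growth of the strain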
Conditions: S. cerevisiae deletion strains, growth OD

Measured: normalized growth

NC[C@H]1O[C@H](O[C@H]2[C@H](O)[C@@H](O[C@H]3O[C@H](CO)[C@@H](O)[C@H](N)[C@H]3O)[C@H](N)C[C@@H]2N)[C@H](N)C[C@@H]1O
inactive: locus YAL013W, strain DEP1, hits give low values 1 | locus YAL021C, strain ccr4, hits give low values 0.979 | locus YAL026C, strain drs2, hits give low values 1.01 | locus YAL030W, strain snc1, hits give low values 1.01 | locus YBL061C, strain skt5, hits give low values 1.01 | locus YBR009C, strain hhf1, hits give low values 1.05 | locus YBR021W, strain FUR4, hits give low values 1.02 | locus YBR023C, strain chs3, hits give low values 1.01 | locus YBR171W, strain sec66, hits give low values 1.01 | locus YBR229C, strain ROT2, hits give low values 1.01 | locus YBR231C, strain swc5, hits give low values 0.987 | locus YBR279W, strain paf1, hits give low values 1.02 | locus YCL011C, strain gbp2, hits give low values 1.02 | locus YCL016C, strain dcc1, hits give low values 1.02 | locus YCL029C, strain bik1, hits give low values 1.02 | locus YCL061C, strain MRC1, hits give low values 0.994 | locus YCL069W, strain vba3, hits give low values 1.01 | locus YCR088W, strain abp1, hits give low values 1.01 | locus YDL005C, strain med2, hits give low values 1 | locus YDL035C, strain GPR1, hits give low values 1 | locus YDL040C, strain nat1, hits give low values 1.02 | locus YDL074C, strain BRE1, hits give low values 0.971 | locus YDL101C, strain DUN1, hits give low values 0.997 | locus YDL134C, strain PPH21, hits give low values 1.01 | locus YDL185W, strain tfp1, hits give low values 1 | locus YDL192W, strain arf1, hits give low values 1.01 | locus YDR001C, strain nth1, hits give low values 1.01 | locus YDR069C, strain doa4, hits give low values 0.985 | locus YDR101C, strain arx1, hits give low values 1.02 | locus YDR137W, strain rgp1, hits give low values 0.99 | locus YDR159W, strain sac3, hits give low values 0.987 | locus YDR162C, strain NBP2, hits give low values 1.01 | locus YDR195W, strain ref2 1.01 | locus YDR297W, strain sur2, hits give low values 1.01 | locus YDR318W, strain mcm21, hits give low values 1.02 | locus YDR334W, strain swr1, hits give low values 1.02 | locus YDR335W, strain msn5, hits give low values 1.01 | locus YDR388W, hits give low values 1.02 | locus YDR392W, strain spt3, hits give low values 0.907 | locus YDR502C, strain sam2, hits give low values 1 | locus YEL003W, strain gim4, hits give low values 1.03 | locus YEL037C, strain rad23, hits give low values 1.02 | locus YEL061C, strain CIN8 (second series), hits give low values 1.02 | locus YEL061C, strain CIN8, hits give low values 0.988 | locus YER015W, strain faa2, hits give low values 1.02 | locus YER016W, strain bim1, hits give low values 1.01 | locus YER110C, hits give low values 1.01 | locus YER111C, strain swi4, hits give low values 1.01 | locus YER155C, strain BEM2 (second series), hits give low values 0.911 | locus YER155C, strain BEM2, hits give low values 1.02 | locus YER167W, strain BCK2, hits give low values 1.01 | locus YFR010W, strain ubp6, hits give low values 1.02 | locus YGL078C, strain dbp3, hits give low values 1 | locus YGL086W, strain mad1, hits give low values 0.991 | locus YGL167C, strain pmr1, hits give low values 1.01 | locus YGL173C, strain kem1, hits give low values 1.01 | locus YGL227W, strain vid30, hits give low values 1.01 | locus YGL240W, strain doc1, hits give low values 0.978 | locus YGL248W, strain PDE1, hits give low values 0.999 | locus YGL253W, strain hxk2, hits give low values 1.01 | locus YGR135W, strain pre9, hits give low values 1.01 | locus YGR252W, strain gcn5, hits give low values 0.944 | locus YHR013C, strain ard1, hits give low values 0.952 | locus YHR027C, strain rpn1, hits give low values 1.02 | locus YHR030C, strain SLT2, hits give low values 1.01 and 0.98 | locus YHR079C, strain IRE1 (second series), hits give low values 1.02 | locus YHR079C, strain IRE1, hits give low values 0.985 | locus YHR094C, strain hxt1, hits give low values 1.02 | locus YHR129C, strain ARP1, hits give low values 1.01 | locus YHR142W, strain chs7, hits give low values 1.03 | locus YHR200W, strain rpn10, hits give low values 1.01 | locus YIL066C, strain RNR3, hits give low values 1 | locus YIL073C, strain SPO22, hits give low values 1.05 | locus YIL125W, strain kgd1, hits give low values 1 | locus YIR030C, strain dcg1, hits give low values 1.02 | locus YJL092W, strain hpr5, hits give low values 1.02 | locus YJL095W, strain BCK1 (second series), hits give low values 1.04 | locus YJL095W, strain BCK1, hits give low values 0.985 and 0.999 | locus YJL115W, strain asf1, hits give low values 1.01 | locus YJL129C, strain trk1, hits give low values 1 | locus YJL134W, strain LCB3, hits give low values 1.01 | locus YJL154C, strain vps35, hits give low values 1.02 | locus YJL164C, strain tpk1, hits give low values 1.03 | locus YJL166W, strain qcr8, hits give low values 0.979 | locus YJL168C, strain set2, hits give low values 1.01 | locus YJL187C, strain SWE1 (second series), hits give low values 1 | locus YJL187C, strain SWE1, hits give low values 1.03 | locus YJR043C, strain POL32, hits give low values 0.98 | locus YJR066W, strain TOR1, hits give low values 0.951
